# In publication PMC7862700, “An all-to-all approach to the identification of sequence-specific readers for epigenetic DNA modifications on cytosine”:
# Experiments:
# Assay in all cases: DAPPL (digital affinity profiling via proximity ligation, sequencing); 10 mM Tris-HCl pH 7.5, 50 mM NaCl, 1 mM DTT, 4% glycerol, room temperature, 30 min; GST-TFs on glutathione beads, 16-mer random dsDNA library, 0.1% formaldehyde crosslink after washing; high values mean tight binding
# [1] = biological target: T1, FLI1 (Homo sapiens, UniProt Q01543 1-452); conditions: protein: recombinant; tags: N-terminal GST; dsDNA, one strand shown
# T1 sequence: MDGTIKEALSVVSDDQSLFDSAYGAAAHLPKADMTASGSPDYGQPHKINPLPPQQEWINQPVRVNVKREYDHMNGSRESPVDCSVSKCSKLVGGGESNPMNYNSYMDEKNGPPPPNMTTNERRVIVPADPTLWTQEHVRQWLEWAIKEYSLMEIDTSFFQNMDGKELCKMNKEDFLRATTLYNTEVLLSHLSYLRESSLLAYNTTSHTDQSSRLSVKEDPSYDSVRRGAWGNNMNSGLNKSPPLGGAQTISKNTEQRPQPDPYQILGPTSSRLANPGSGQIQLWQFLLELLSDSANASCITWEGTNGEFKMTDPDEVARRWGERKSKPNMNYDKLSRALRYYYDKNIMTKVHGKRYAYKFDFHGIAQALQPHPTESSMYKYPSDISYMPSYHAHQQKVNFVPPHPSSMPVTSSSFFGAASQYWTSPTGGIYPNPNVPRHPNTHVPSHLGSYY
# Procedure, shortened: (§1)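 GST fusions of human transcription factors were expressed in yeast and captured with glutathione beads. Once given DNA barcodes and pooled alongside a tag-only sample, they were incubated for 30 min at room temperature with 200 nmole of a random double-stranded 16-mer DNA library in Tris/NaCl/DTT/glycerol buffer, then washed, crosslinked (0.1% formaldehyde), proximity-ligated, PCR-amplified and sequenced on an Illumina NextSeq500. The binding signal of each hexamer is its read frequency for a factor divided by its frequency for the tag-only sample.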
# [2] = biological target: T2, ELK1 (Homo sapiens, UniProt P19419 1-428); conditions: protein: recombinant; tags: N-terminal GST; dsDNA, one strand shown
# T2 sequence: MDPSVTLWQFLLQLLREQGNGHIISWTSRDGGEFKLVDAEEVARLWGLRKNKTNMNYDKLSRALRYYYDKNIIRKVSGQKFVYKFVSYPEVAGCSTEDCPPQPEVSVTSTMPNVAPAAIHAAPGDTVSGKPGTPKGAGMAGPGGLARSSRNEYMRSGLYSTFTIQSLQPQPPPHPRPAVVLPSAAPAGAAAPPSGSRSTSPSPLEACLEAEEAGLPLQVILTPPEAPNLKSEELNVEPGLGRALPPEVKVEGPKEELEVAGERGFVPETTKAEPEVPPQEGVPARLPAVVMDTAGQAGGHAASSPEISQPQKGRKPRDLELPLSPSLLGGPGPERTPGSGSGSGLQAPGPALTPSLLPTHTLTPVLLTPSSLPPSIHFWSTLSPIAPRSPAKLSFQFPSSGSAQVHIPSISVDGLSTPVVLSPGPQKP
# Procedure, shortened: as §1
# [3] = biological target: T3, GABPA (Homo sapiens, UniProt Q06546 1-454); conditions: protein: recombinant; tags: N-terminal GST; dsDNA, one strand shown
# T3 sequence: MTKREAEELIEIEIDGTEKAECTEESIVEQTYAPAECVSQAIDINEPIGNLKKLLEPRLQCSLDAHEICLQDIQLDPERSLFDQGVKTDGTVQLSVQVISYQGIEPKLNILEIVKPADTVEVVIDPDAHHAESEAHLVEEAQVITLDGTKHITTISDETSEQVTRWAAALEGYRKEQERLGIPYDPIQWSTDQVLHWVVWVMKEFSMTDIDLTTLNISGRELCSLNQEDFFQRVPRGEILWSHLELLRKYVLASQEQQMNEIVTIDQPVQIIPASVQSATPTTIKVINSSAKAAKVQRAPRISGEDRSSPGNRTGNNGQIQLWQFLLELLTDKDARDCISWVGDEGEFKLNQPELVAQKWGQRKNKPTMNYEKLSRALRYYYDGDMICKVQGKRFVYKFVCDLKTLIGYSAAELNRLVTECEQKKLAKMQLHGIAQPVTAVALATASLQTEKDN
# Procedure, shortened: as §1
# [4] = biological target: T4, ERG (Homo sapiens, UniProt P11308 1-479); conditions: protein: recombinant; tags: N-terminal GST; dsDNA, one strand shown
# T4 sequence: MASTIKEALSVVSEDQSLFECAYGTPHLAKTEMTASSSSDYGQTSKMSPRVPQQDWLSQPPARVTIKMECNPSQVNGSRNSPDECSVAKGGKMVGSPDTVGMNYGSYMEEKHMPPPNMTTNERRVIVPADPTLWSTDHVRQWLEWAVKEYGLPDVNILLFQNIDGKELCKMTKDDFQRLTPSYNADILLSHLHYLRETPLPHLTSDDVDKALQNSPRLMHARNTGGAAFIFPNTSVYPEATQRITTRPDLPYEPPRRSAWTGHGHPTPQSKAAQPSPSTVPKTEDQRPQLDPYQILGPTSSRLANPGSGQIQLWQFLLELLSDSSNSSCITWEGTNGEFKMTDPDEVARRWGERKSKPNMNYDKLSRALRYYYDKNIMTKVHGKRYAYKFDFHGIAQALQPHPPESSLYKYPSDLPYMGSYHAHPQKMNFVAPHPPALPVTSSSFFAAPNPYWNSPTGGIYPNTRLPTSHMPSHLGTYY
# Procedure, shortened: as §1
# [5] = biological target: ELF1 (Homo sapiens, UniProt P32519 1-619); conditions: protein: recombinant; tags: N-terminal GST; dsDNA, one strand shown
# Procedure, shortened: as §1
# [6] = biological target: T5, EHF (Homo sapiens, UniProt Q9NZC4 1-300); conditions: protein: recombinant; tags: N-terminal GST; dsDNA, one strand shown
# T5 sequence: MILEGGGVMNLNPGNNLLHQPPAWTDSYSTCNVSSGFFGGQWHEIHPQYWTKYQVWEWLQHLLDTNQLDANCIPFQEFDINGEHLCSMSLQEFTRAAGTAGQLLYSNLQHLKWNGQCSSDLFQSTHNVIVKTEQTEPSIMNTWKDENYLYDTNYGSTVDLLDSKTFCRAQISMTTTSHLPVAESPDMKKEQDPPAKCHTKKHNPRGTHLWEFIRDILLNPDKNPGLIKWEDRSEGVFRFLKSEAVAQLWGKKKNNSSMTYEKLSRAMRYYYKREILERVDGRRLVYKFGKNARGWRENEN
# Procedure, shortened: as §1
# [7] = biological target: SPI1 (Homo sapiens, UniProt P17947 1-270); conditions: protein: recombinant; tags: N-terminal GST; dsDNA, one strand shown
# Procedure, shortened: as §1
# [8] = biological target: SPIB (Homo sapiens, UniProt Q01892 1-262); conditions: protein: recombinant; tags: N-terminal GST; dsDNA, one strand shown
# Procedure, shortened: as §1
# [9] = biological target: T6, ELK3 (Homo sapiens, UniProt P41970 1-407); conditions: protein: recombinant; tags: N-terminal GST; dsDNA, one strand shown
# T6 sequence: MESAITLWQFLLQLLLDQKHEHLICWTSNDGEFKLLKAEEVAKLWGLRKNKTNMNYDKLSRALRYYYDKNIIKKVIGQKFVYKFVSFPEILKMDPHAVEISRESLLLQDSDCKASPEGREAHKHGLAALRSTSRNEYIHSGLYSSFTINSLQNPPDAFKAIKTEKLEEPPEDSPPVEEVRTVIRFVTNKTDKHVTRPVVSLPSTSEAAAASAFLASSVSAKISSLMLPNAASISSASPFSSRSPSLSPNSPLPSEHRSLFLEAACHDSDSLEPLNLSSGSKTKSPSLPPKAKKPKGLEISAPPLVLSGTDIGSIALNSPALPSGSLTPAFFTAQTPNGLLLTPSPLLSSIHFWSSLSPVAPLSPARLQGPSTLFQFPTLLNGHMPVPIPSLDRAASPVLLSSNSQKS
# Procedure, shortened: as §1
# [10] = biological target: T7, FEV (Homo sapiens, UniProt Q99581 1-238); conditions: protein: recombinant; tags: N-terminal GST; dsDNA, one strand shown
# T7 sequence: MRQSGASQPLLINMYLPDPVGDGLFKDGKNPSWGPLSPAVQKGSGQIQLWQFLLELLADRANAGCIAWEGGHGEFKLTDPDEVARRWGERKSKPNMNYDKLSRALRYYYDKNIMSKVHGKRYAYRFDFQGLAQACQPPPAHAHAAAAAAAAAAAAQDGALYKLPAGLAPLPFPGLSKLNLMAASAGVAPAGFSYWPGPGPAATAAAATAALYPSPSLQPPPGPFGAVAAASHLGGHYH
# Procedure, shortened: as §1
# [11] = biological target: ETV5 (Homo sapiens, UniProt P41161 1-510); conditions: protein: recombinant; tags: N-terminal GST; dsDNA, one strand shown
# Procedure, shortened: as §1
# [12] = biological target: HSF1 (Homo sapiens, UniProt Q00613 1-529); conditions: protein: recombinant; tags: N-terminal GST; chain copies: 3; dsDNA, one strand shown
# Procedure, shortened: as §1
# [13] = biological target: T8, SPIC (Homo sapiens, UniProt Q8N5J4 1-248); conditions: protein: recombinant; tags: N-terminal GST; dsDNA, one strand shown
# T8 sequence: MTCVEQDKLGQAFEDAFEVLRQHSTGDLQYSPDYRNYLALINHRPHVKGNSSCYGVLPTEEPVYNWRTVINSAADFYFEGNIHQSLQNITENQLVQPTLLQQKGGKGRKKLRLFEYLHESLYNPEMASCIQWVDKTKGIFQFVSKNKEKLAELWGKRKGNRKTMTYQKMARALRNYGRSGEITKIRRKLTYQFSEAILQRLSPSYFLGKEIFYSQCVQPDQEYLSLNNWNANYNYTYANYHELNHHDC
# Procedure, shortened: as §1
# [14] = biological target: ELF4 (Homo sapiens, UniProt Q99607 1-663); conditions: protein: recombinant; tags: N-terminal GST; dsDNA, one strand shown
# Procedure, shortened: as §1
# [15] = biological target: T9, ELK4 (Homo sapiens, UniProt P28324-2 1-405); conditions: protein: recombinant; tags: N-terminal GST; dsDNA, one strand shown
# T9 sequence: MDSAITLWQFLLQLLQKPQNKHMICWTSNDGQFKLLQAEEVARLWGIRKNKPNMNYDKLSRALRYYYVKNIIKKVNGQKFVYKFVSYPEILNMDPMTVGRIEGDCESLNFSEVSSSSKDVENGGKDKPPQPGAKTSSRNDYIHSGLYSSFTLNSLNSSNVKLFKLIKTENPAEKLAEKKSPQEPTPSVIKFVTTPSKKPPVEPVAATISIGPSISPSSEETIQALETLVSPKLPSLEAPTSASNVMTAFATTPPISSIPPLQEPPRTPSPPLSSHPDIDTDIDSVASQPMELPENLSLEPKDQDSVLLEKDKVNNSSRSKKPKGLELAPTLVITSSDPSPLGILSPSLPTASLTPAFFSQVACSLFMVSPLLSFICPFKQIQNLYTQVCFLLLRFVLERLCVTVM
# Procedure, shortened: as §1
# [16] = biological target: T10, ETV2 (Homo sapiens, UniProt O00321 1-342); conditions: protein: recombinant; tags: N-terminal GST; dsDNA, one strand shown
# T10 sequence: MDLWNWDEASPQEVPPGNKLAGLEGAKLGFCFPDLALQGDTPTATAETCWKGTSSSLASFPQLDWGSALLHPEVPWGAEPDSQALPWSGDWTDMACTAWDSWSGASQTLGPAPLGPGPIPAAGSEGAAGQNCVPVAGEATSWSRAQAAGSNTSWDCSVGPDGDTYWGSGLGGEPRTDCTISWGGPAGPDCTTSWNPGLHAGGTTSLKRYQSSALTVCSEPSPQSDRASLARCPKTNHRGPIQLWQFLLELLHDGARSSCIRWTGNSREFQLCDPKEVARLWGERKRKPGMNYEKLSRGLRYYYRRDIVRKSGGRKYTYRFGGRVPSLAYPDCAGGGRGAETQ
# Procedure, shortened: as §1
# [17] = biological target: T11, ELF3 (Homo sapiens, UniProt P78545 1-371); conditions: protein: recombinant; tags: N-terminal GST; dsDNA, one strand shown
# T11 sequence: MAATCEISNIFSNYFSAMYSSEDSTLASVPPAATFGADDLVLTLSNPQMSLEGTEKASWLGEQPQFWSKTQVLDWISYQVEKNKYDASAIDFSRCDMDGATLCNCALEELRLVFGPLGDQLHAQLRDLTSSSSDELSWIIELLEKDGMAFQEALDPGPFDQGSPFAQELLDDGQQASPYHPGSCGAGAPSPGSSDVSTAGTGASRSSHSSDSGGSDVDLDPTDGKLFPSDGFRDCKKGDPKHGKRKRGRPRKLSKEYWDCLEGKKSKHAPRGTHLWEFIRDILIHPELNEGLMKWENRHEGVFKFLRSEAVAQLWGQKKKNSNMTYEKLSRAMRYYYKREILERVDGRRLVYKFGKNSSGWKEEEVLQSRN
# Procedure, shortened: as §1
# [18] = biological target: CRX (Homo sapiens, UniProt O43186 1-299); conditions: protein: recombinant; tags: N-terminal GST; dsDNA, one strand shown
# Procedure, shortened: as §1
# [19] = biological target: ETV1 (Homo sapiens, UniProt P50549 1-477); conditions: protein: recombinant; tags: N-terminal GST; dsDNA, one strand shown
# Procedure, shortened: as §1
# CRX, sequence (O43186 whole entry): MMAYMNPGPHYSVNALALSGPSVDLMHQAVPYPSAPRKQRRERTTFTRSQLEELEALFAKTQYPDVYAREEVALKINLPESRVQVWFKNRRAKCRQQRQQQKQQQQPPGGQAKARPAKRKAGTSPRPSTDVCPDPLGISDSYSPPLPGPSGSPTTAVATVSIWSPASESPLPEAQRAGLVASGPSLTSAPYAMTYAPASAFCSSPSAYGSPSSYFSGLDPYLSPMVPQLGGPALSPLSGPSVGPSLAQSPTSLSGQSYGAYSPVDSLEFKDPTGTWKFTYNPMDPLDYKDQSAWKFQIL
# HSF1, sequence (Q00613 whole entry): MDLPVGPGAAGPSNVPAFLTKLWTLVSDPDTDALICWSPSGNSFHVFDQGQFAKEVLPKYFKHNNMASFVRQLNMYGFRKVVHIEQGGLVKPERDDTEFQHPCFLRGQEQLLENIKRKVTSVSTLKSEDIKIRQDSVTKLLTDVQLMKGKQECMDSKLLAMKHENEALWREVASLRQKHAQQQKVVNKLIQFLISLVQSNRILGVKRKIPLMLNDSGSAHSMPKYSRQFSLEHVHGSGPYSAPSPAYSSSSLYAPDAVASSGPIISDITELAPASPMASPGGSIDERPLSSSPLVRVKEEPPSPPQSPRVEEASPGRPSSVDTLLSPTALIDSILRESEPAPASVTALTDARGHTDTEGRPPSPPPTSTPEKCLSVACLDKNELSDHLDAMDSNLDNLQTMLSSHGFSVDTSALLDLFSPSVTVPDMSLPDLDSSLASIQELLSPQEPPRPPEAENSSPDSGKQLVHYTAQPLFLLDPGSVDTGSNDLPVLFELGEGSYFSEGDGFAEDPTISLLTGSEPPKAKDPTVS
# ELF1, sequence (P32519 whole entry): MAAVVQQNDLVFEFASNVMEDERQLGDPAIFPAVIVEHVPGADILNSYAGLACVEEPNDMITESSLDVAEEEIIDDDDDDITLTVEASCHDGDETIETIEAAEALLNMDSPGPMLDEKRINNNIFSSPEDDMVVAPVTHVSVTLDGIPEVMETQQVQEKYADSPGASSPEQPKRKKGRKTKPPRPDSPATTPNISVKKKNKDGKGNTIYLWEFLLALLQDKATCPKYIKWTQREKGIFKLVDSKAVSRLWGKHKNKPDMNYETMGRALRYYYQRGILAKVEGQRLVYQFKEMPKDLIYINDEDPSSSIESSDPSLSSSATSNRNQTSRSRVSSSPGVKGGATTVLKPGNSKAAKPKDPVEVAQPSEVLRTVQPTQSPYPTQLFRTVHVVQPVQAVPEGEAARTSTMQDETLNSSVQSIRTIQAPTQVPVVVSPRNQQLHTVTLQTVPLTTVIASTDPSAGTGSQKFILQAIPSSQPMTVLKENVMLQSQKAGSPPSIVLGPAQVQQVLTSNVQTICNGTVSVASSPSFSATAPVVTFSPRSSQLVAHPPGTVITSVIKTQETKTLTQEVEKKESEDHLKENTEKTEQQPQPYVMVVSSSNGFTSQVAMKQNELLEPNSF
# ETV5, sequence (P41161 whole entry): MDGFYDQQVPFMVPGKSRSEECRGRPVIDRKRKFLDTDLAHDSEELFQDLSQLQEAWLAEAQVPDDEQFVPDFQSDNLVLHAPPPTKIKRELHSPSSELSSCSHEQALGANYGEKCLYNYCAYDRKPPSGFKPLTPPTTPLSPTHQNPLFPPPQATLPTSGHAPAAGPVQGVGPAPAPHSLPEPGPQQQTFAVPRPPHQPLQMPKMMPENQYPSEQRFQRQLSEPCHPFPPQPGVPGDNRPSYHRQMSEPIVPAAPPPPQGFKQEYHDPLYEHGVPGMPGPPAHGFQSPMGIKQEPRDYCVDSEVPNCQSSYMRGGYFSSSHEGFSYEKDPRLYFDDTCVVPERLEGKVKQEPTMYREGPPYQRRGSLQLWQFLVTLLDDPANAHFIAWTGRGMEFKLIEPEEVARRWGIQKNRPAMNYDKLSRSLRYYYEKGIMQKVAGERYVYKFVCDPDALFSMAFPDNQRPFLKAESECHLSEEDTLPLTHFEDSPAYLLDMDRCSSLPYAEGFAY
# SPIB, sequence (Q01892 whole entry): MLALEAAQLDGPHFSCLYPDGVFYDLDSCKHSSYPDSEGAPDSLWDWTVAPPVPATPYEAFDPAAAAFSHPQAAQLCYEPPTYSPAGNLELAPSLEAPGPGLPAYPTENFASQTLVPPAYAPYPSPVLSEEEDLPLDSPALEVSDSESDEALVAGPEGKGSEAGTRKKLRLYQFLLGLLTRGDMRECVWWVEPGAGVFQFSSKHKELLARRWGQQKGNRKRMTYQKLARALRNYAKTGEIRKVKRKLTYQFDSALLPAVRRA
# ELF4, sequence (Q99607 whole entry): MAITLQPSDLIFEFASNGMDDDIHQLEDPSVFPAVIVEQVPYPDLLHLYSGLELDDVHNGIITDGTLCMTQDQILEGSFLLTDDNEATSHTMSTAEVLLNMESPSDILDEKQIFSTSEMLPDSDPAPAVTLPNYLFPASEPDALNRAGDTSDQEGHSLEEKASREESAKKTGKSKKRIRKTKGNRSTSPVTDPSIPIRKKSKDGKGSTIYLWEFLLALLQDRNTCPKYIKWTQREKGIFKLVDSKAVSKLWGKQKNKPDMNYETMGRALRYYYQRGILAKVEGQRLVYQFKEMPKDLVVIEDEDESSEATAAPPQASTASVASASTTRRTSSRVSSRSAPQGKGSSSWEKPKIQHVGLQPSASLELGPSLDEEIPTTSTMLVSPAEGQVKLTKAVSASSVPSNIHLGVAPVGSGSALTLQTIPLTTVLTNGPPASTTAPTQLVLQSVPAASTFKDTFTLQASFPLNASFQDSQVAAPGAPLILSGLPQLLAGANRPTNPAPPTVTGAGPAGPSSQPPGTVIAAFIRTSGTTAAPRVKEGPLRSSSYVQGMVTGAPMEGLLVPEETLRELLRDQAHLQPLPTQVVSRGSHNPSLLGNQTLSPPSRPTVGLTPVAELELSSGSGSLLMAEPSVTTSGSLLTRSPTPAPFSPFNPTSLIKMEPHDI
# ETV1, sequence (P50549 whole entry): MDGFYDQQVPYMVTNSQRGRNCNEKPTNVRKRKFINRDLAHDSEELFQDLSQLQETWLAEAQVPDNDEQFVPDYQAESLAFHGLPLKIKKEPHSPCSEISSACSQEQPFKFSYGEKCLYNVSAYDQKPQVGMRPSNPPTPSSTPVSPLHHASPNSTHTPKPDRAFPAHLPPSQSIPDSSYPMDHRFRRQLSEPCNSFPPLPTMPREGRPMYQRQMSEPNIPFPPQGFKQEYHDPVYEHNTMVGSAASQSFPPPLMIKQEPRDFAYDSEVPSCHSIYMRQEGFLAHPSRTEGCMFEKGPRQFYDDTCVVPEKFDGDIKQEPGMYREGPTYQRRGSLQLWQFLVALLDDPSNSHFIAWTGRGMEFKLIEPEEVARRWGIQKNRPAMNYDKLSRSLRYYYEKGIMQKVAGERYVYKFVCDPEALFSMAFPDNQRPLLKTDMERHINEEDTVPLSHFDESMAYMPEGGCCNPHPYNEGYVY
sequence,measurement,setting,value
CCGCAA,binding signal,[1],"1.27 fold enrichment (6-mer frequency, TF over GST control)"
same,binding signal,[2],"1.3 fold enrichment (6-mer frequency, TF over GST control)"
same,binding signal,[3],"1.36 fold enrichment (6-mer frequency, TF over GST control)"
same,binding signal,[4],"1.28 fold enrichment (6-mer frequency, TF over GST control)"
same,binding signal,[5],"1.31 fold enrichment (6-mer frequency, TF over GST control)"
same,binding signal,[6],"1.34 fold enrichment (6-mer frequency, TF over GST control)"
same,binding signal,[7],"1.45 fold enrichment (6-mer frequency, TF over GST control)"
same,binding signal,[8],"1.28 fold enrichment (6-mer frequency, TF over GST control)"
same,binding signal,[9],"1.34 fold enrichment (6-mer frequency, TF over GST control)"
same,binding signal,[10],"1.29 fold enrichment (6-mer frequency, TF over GST control)"
same,binding signal,[11],"1.3 fold enrichment (6-mer frequency, TF over GST control)"
same,binding signal,[12],"1.07 fold enrichment (6-mer frequency, TF over GST control)"
same,binding signal,[13],"1.42 fold enrichment (6-mer frequency, TF over GST control)"
same,binding signal,[14],"1.31 fold enrichment (6-mer frequency, TF over GST control)"
same,binding signal,[15],"1.36 fold enrichment (6-mer frequency, TF over GST control)"
same,binding signal,[16],"1.35 fold enrichment (6-mer frequency, TF over GST control)"
same,binding signal,[17],"1.39 fold enrichment (6-mer frequency, TF over GST control)"
same,binding signal,[18],"1.01 fold enrichment (6-mer frequency, TF over GST control)"
same,binding signal,[19],"1.38 fold enrichment (6-mer frequency, TF over GST control)"
